Bioassay records (PubChem BioAssay)
Most compounds without a hit are left out; they make up all but 2.2% or so of the library.
BaF3 parental = parental Ba/F3 cell viability inhibition, counter-screen for JAK2V617F inhibitor project, murine pro-B, CellTiter-Glo luminescence; CellTiter-Glo ATP luminescence; 220,000 compounds, 1.1% hits; AID 1486, 2009; inhibition, % at 5.6 µM;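 active = inhibition above a per-campaign cutoff, the mean inhibition of all tested compounds plus 3 SD, cut at about 27% in these data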
KLF5 inh = KLF5 expression inhibitors, primary screen, DLD-1 cells, luminescence | DLD-1 KLF5 promoter-luciferase reporter | inhibition, % at 5 µM | 290,000 compounds, 0.23% hits;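 active = inhibition above a per-plate limit of that plate's mean compound inhibition plus 3 SD, cut at about 60% in these data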;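 also: higher means less KLF5 promoter-driven luciferase light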
aSyn 5UTR inh = MLPCN primary screen, SNCA 5' untranslated region; alpha-synuclein 5'UTR reporter, inhibitor activity; inhibition, % (tested at 7.5 µM); 300,000 compounds, 0.82% hits; AID 1813, 2009; in the data active = inhibition above about 60%; inconclusive = no clear call, values can overlap the other calls;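 also: H4 neuroglioblastoma cells stably carrying SNCA 5'UTR luciferase fusion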
IEC-6 tox-1 = cytotoxicity in IEC-6 intestinal epithelial cells, primary screen, cytotoxicity control for KLF5 inhibitor project, cell-based, luminescence; IEC-6 cytotoxicity, luminescence viability; inhibition, % at 5 µM; 290,000 compounds, 0.78% hits; AID 1825, 2009
Ba/F3 V617F tox = reduced viability of JAK2V617F-dependent Ba/F3 cells, primary screen, JAK2V617F inhibitor project, cell-based, Ba/F3 EpoR-JAK2V617F, luminescence; inhibition, % at 5.6 µM; ATP luminescence; 220,000 compounds, 1.1% hits;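 active = inhibition above the campaign mean plus 3 SD over all tested compounds, cut at about 24% in these data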;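 also: cytokine-independent growth of Ba/F3 cells driven by EpoR plus mutant JAK2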
APP transl inh = inhibitors of APP translation via 5'UTR reporter, primary screen, APP 5'UTR luciferase, SH-SY5Y cells | inhibition, % at 2 µM | SH-SY5Y APP 5'UTR-luciferase reporter, luminescence | 190,000 compounds, 0.82% hits | AID 1285, 2008;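 active = inhibition above a set limit, derived from the sample mean plus 3 SD, cut at about 45% in these data; inconclusive = one replicate passes the limit while the other fails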
KLF5 inh confirm = KLF5 expression inhibitors, confirmation, DLD-1 cells, luminescence. shares compounds with KLF5 inh. DLD-1 KLF5 promoter firefly luciferase reporter. inhibition, % at 4 µM. 610 compounds, 79% hits. AID 1834, 2009;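 active = inhibition above a set limit taken from the earlier primary screen, cut at about 63% in these data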
IEC-6 tox-2 = cytotoxicity in rat IEC-6 cells, cytotoxicity control for KLF5 inhibitor project, cell-based, luminescence, triplicate; shares compounds with KLF5 inh; IEC-6 rat intestinal cells, viability luminescence; inhibition, % at 4 µM; 610 compounds, 56% hits; AID 1905, 2009; in the data active = inhibition above about 23%;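 also: cells exposed to compounds for 48 hours before viability read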
IEC-6 cytotox cf = cytotoxic compounds in IEC-6 epithelial cells, confirmation, cytotoxicity control, cell-based, luminescence; shares compounds with IEC-6 tox-1; IEC-6 rat intestinal epithelial viability; inhibition, % at 5 µM; 1,900 compounds, 63% hits
Numbers stand for hits; – = inactive; ? = inconclusive; · = not tested or not shown. Rule as the data show it, unless noted: active = inhibition above about 22%; inactive = the rest.

SMILES	BaF3 parental	KLF5 inh	aSyn 5UTR inh	IEC-6 tox-1	Ba/F3 V617F tox	APP transl inh	IEC-6 cytotox cf	others
O=C(CSC1c2ccccc2-c2ccccc21)N/N=C/c1ccccc1O	–	–	–	–	–	–	·
c1ccc(-c2cc(-c3ccccc3)[n+](-c3ccccc3)c(-c3ccccc3)c2)cc1	97	–	–	47	99	·	47
Cn1c(O)c(C=NCCN2CCNCC2)c(=O)[nH]c1=O	–	–	–	–	–	·	·
CCCCN=C[C@]12CCC(O)CC1(O)CCC1[C@@H]2CC[C@]2(C)[C@H](C3C=CC(=O)O3)CCC12O (some centres undefined)	·	106	96	–	·	·	·	KLF5 inh confirm=105;IEC-6 tox-2=–
CCN1/C(=C\C=C\C2=[N+](CC)c3ccccc3C2(C)C)C(C)(C)c2ccccc21	93.4	83.8	103.9	64.1	99.0	93.3	70.5	KLF5 inh confirm=103.9;IEC-6 tox-2=63.6
N=c1c2c(n(Cc3ccc(Cl)cc3Cl)c3c1CCC3)CCCC2	70	–	–	–	92	–	·
COC(=O)C(Cc1ccc(N(CCCl)CCCl)cc1)N=Cc1ccccc1O (centres undefined)	·	–	–	90.4	·	·	77.8
C=C1C(=O)O[C@@H]2C[C@@H](C)[C@@H]3C=CC(=O)[C@@]3(C)[C@@H](O)[C@H]12	·	·	119	·	·	·	·
Cc1nn(Cc2ccc(Cl)cc2Cl)c(Cl)c1C(=O)O	–	–	–	–	–	–	·
CCC(C)NC(=O)CCC(=O)OC1O[C@H]2OC3(C)CC[C@H]4[C@H](C)CCC(C1C)C24OO3 (some centres undefined)	·	83.8	–	34.7	·	·	22.9
CC(C)CC(NC(=O)CCCNC(=O)CCC(=O)OC1O[C@H]2OC3(C)CC[C@H]4[C@H](C)CCC(C1C)C24OO3)C(=O)O (some centres undefined)	·	82	–	30	·	·	23	KLF5 inh confirm=82;IEC-6 tox-2=–
O=C1NC(=O)C2(C(=O)N1)C(c1ccc(F)cc1)NC(=S)NC2c1ccc(F)cc1 (centres undefined)	–	–	–	–	–	–	·
CP(C)(=O)CCC(=O)O	36	–	–	–	–	–	·
O=[N+]([O-])c1ccccc1-c1cc(-c2ccccc2)cc(-c2ccccc2)[n+]1Cc1ccccc1Cl	·	·	64	·	·	·	·
O=[N+]([O-])c1ccc(NCCCN2CCOCC2)nc1	·	–	–	–	·	·	·
O=C(Nc1ccc(Cl)cc1)Nc1nccs1	79.1	–	–	68.2	84.8	60.1	60.3
O=P(NS(=O)(=O)c1ccc(Cl)cc1)(Oc1ccccc1)Oc1ccccc1	–	–	–	–	–	–	·
COc1ccc(-n2c(CNCCc3ccc(C)cc3)nc3ccccc3c2=O)cc1	·	–	–	–	·	·	·
c1ccc2c(CN3CCN(C4CCCCC4)CC3)c[nH]c2c1	–	–	–	–	–	–	·
COc1cccc(OC)c1C1=NCC(=O)Nc2c1oc1ccc(Br)cc21	39.4	–	?	34.1	75.5	92.7	56.7
COC(=O)C[C@]1(C(=O)OC)CN(C#N)N(c2ccc(Cl)cc2)C12c1ccccc1-c1ccccc12	97	–	96	101	98	96	93
O=C1CN=C(c2ccc[nH]2)c2cc(Cl)ccc2N1	36.5	–	–	31.3	54.2	·	–
O=C1NC(=S)NC(=O)C1=Cc1ccc(Br)s1	·	–	–	–	·	·	·
O=C1/C(=C/c2ccccc2Cl)N2CCC1CC2	–	–	–	–	–	·	·
C[C@]12CCC3C(CCC4=CC(O)CC[C@@]43/C=N/O)C1(O)CCC2C1=CC(=O)OC1 (some centres undefined)	·	91	113	–	·	·	·	KLF5 inh confirm=104;IEC-6 tox-2=–
SMILES	BaF3 parental	KLF5 inh	aSyn 5UTR inh	IEC-6 tox-1	Ba/F3 V617F tox	APP transl inh	IEC-6 cytotox cf	others
CC[n+]1c(/C=C/N(C)c2ccccc2)sc2ccc(Cl)cc21	72	–	–	–	80	–	·
CC1=C2C3OC(=O)C(C)C3CC[C@@]2(C)C=CC1=O (some centres undefined)	–	–	–	–	–	·	·
Cc1c(-c2cccc(Cl)c2)nc2ccccc2c1C(=O)N1CCC2(CC1)OCCO2	·	–	–	–	·	·	·
C/C=C(\C)C(=O)N[C@@H](c1ccccc1)[C@@H](O)C(=O)O[C@H]1C[C@@]2(O)[C@@H](OC(=O)c3ccccc3)C3[C@](C)(C(=O)[C@H](O)C(=C1C)C2(C)C)[C@@H](O)C[C@H]1OC[C@@]31OC(C)=O (some centres undefined)	·	–	98.2	88.6	·	·	69.8
OC(CNCCc1c[nH]c2ccccc12)c1ccccc1 (centres undefined)	·	–	–	–	·	·	·
CCOP(=O)(OCC)/C(C#N)=C/c1ccc(Br)cc1	–	–	–	–	–	·	·
O=S(=O)(c1ccc(F)cc1)N1CCCCC1c1cccnc1 (centres undefined)	–	–	–	–	–	–	·
CC12CC[C@H]3[C@@H](CCC4(O)C[C@H](O)CCC34/C=N/NC(=O)c3ccccc3O)C1(O)CCC2C1=CC(=O)OC1 (some centres undefined)	–	–	77	–	–	·	·
OC1/C(=C/c2ccc(Cl)cc2Cl)N2CCC1CC2 (centres undefined)	–	–	–	–	–	–	·
N#CCCn1cc(C(=O)Nc2ccccc2Br)c(-c2ccc3c(c2)OCCO3)n1	–	–	–	–	–	–	·
CC1C(OC(=O)CCC(=O)NC(C)(C)CO)O[C@H]2OC3(C)CC[C@H]4[C@H](C)CCC1C24OO3 (some centres undefined)	·	82	–	33	·	·	–	KLF5 inh confirm=85;IEC-6 tox-2=23
CC1=Nc2cc(C(=O)N3CCC4(CC3)OCCO4)ccc2Sc2ccc(Cl)cc21	·	–	–	–	·	·	·
